Hits are enriched below; roughly 14% of the tested compounds scored in any of these assays.
Pf growth 96h: P. falciparum growth inhibition at 96 hour, primary screen for plastid delayed-death inhibitors; P. falciparum luciferase reporter growth, 96 h; Potency, µM (top dose mostly 28.7 µM), without a hit: at the top dose activity change, negative = inhibition, most hits filed as inhibitors; 320,000 tested, 6.9% active; AID 504834; note: potency is the fitted concentration of half-maximal effect
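Compounds incubated with erythrocytes infected by luciferase-expressing P. falciparum (2% hematocrit, 0.05% parasitemia final) for 96 hours, 37 C in 5% CO2. Growth inhibition scored as decreased luciferase luminescence.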
Pf growth 48h: P. falciparum growth inhibition at 48 hours (one generation) | P. falciparum luciferase growth in erythrocytes, 48 h | Potency, µM (highest dose often 28.7 µM), for inactives: top-dose activity change, negative = inhibition, usual class: inhibitors | 310,000 tested, 5.9% active | AID 504832; note: potency is the fitted concentration of half-maximal effect
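First compound was added to culture medium, then infected red cells at 0.1% parasitemia and 2% hematocrit (final). After incubation at 37 C under 5% CO2, luciferase detection reagent was dispensed and light output recorded.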
Giardia FBPA inh: blocks Giardia fructose-bisphosphate aldolase activity. Potency, µM (series often up to 59.6 µM), without a hit: top-dose activity, negative = inhibition, hits mostly inhibitors. A8B2U2. AID 2451. 290,000 tested, 0.71% active. purified Giardia FBPA; note: potency is the fitted concentration of half-maximal effect; nearly all actives have a fitted effect of over 55% in size
Target sequence (A8B2U2 whole entry, looked up): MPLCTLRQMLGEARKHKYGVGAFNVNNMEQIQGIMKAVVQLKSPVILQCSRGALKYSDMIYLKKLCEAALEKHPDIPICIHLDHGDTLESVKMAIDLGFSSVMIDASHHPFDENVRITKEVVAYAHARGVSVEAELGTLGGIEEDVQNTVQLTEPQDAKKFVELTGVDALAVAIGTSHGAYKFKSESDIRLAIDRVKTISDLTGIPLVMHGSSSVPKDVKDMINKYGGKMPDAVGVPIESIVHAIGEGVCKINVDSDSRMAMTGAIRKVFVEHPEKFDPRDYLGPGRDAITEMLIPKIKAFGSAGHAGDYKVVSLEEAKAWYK
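40 nM FBPA preincubated 10 min at RT with compound (up to 57.5 uM final), then substrate plus GAPDH/TPI/NAD/arsenate coupling and diaphorase/resazurin added. Fluorescence read after 20 min at RT, 525/598 nm.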
HCMV inh: human cytomegalovirus inhibition | HFF cells, HCMV-luciferase reporter, 72 h; stronger effect = lower value | activity change, negative = inhibition, % at 57.5 µM | 410,000 tested, 4.5% active; in the data active = activity change below about -60%; inconclusive = no clear call, values can overlap the other calls; inactive = above about -39%
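Human foreskin fibroblasts infected with luciferase-reporter HCMV at MOI 1 PFU/cell, compounds at two doses. Luciferase measured 72 h post infection; normalized to buffer-only basal and Salinomycin (10uM) controls.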
Sm TGR inh: inhibitors of Schistosoma mansoni thioredoxin glutathione reductase; Q962Y6; purified TGR, DTNB reduction, TNB absorbance 405 nm; Potency, µM (titrated, usually from 114 µM), for inactives: at the highest dose activity change, negative = inhibition, most hits filed as inhibitors; 360,000 tested, 3% active; note: potency is the fitted concentration of half-maximal effect; nearly all actives have a fitted effect of over 60% in size
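TGR 20 nM + NADPH 100 uM (dispensed conc.), cpd preinc 15 min RT; start with NADPH (500 uM addition) then DTNB (15 mM addition). Kinetic TNB absorbance, 405 nm filter. Four-parameter Hill fit across titration.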
Numbers without * were called inactive; ? = inconclusive; · = no result given; [ ] = another dose, or the depositor's remark. Unless noted, calls come from the whole dose curve; as a rule, active = well fitted curve in the direction sought with a large enough effect; inconclusive = small, poorly fitted or top-dose-only effect, or another doubt; inactive = no such curve, though single readings can be large; an effect the other way counts as inactive or inconclusive. % is set by controls: 0 for no effect and ±100 for the full control effect.

SMILES	Pf growth 96h	Pf growth 48h	Giardia FBPA inh	HCMV inh	Sm TGR inh
Cc1onc(-c2c(Cl)cccc2Cl)c1COC(=O)c1ccc([N+](=O)[O-])cc1	?	?	-3.7%	12.3	1.4%
Cc1cc(=O)oc2c3c(cc(OCC(=O)N[C@@H](C)C(=O)O)c12)OC(C)(C)CC3	11.7%	-17.5%	-2.9%	16.3	-20.3%
Cc1cc2c3c([nH]c2cc1S(=O)(=O)NCCCOC(C)C)CC(C)(C)CC3=O	-6.0%	?	-8.5%	?	-12.9%
CCn1cc([N+](=O)[O-])c(C(=O)N2N=C(c3ccc(O)c(OC)c3)CC2c2ccccc2O)n1 (centres undefined)	14.7µM*	?	3.0%	-1.0	-3.4%
Cc1ccc2nc(-c3ccccc3)cc(C(=O)N3CCN(S(=O)(=O)c4c(C)noc4C)CC3)c2c1	10.4µM*	11.7µM*	·	-8.1	-14.0%
O=C(NC(=S)N1CCCc2ccccc21)c1ccc([N+](=O)[O-])cc1	7.38µM*	?	-2.1%	1.9	-32.7%
CCOC(=O)c1c(C)n(Cc2ccco2)c2c1cc(O)c1ccccc12	·	3.7µM*	?	-11.7	2.6%
CCOC(=O)Nc1ccc(S(=O)(=O)Nc2cc(C)on2)cc1	53.7%	-10.8%	1.8%	-13.8	-13.0%
Cc1cc(NS(=O)(=O)c2ccc(NC(=O)COc3c(C)cc(Br)cc3C)cc2)no1	9.28µM*	-6.8%	-6.9%	23.3	16.8%
CCN(CC)S(=O)(=O)c1ccc(N2CCOCC2)c(NC(=O)c2cc(C)cc(C)c2)c1	?	10.4µM*	-7.1%	-1.7	-11.4%
O=C(C1=C[C@@H](C2CCCCC2)C[C@@H](OCc2ccc(CO)cc2)O1)N1CCN(Cc2ccccc2)CC1	4.15µM*	4.15µM*	-9.3%	-14.6	0.0%
O=C(Nc1ccc2nc(-c3ccc4nc[nH]c4c3)[nH]c2c1)c1cccs1	?	2.62µM*	1.0%	-21.4	-34.7%
Cc1cccc(CCNC(=O)c2oc3c(C)c(C)ccc3c2C)n1	?	16.0%	2.4%	12.3	-3.1%
CCOc1cc2c(cc1OCC)-n1cccc1C(c1cccc(F)c1F)NC2 (centres undefined)	?	?	-15.1%	254.3	13.3%
COc1ccc(Cl)cc1NC(=O)NCc1cccnc1	88.7%	10.3%	·	-10.0	4.6%
COc1ccccc1C(=O)Nc1ccc(-c2cc(C(F)(F)F)nn2-c2ccccc2)cc1	·	·	·	-60.9*	-9.2%
CCN(CC)CCC12CC(C)OC1=Nc1ccccc1NC2=O (centres undefined)	·	·	·	16.5	·
CC(=O)Nc1cc(-c2ccc(Cl)cc2)nn1-c1ccccc1	9.28µM*	0.0%	0.4%	-4.1	-10.6%
Cc1ccc(NC(=O)c2cc(-c3ccccc3)nn2-c2ccccc2)c(Br)c1	11.7µM*	?	-1.0%	81.6	-4.2%
O=C(Cn1ncc(Cl)c(Cl)c1=O)Nc1ccc2c(c1)OCO2	-4.3%	-15.1%	·	-101.9*	44.7µM*
CCn1c(CNC(=O)c2ccco2)nnc1SCC(=O)c1ccccc1	16.3%	-1.0%	1.8%	-61.8*	-1.7%
CCOC(=O)C1=C(C)N=C2SCCC(=O)N2C1c1ccc(OCc2ccccc2)c(OC)c1 (centres undefined)	·	·	·	-5.6	4.4%
COC(=O)c1cc(NC2(c3ccccc3)C(=O)c3ccccc3C2=O)cc(C(=O)OC)c1	·	·	·	10.7	20.9%
O=C(c1csnn1)N1CCC[C@@]2(CCN(c3ncccn3)C2)C1	·	·	1.4%	·	·
O=C(Nc1ccc2nc(-c3ccco3)[nH]c2c1)c1ccco1	·	·	-9.8%	-15.5	-34.9%
SMILES	Pf growth 96h	Pf growth 48h	Giardia FBPA inh	HCMV inh	Sm TGR inh
OC[C@@H]1CN(Cc2ccc(Cl)cc2)C[C@H](n2cnc3c(Nc4ccccc4)ncnc32)O1	·	·	·	-29.3	·
CCCC[C@H](CN[C@@H](CNC)[C@H](C)CC)NCCC12CCC(CC1)C2	2.62µM*	?	17.4%	-96.5*	1.2%
O=C(COC(=O)Cc1ccsc1)Nc1cccc(F)c1	6.6%	27.8%	·	-19.5	-2.7%
COc1ccc(OC)c(C(c2nnnn2C2CCCC2)N2CCN(c3ccccc3)CC2)c1 (centres undefined)	?	?	-14.3%	-6.3	0.0%
COC(=O)c1cccc(NC(=S)NCCC2=CCCCC2)c1	11.7µM*	20.1%	2.5%	?	12.3%
CCOc1ccc(C(=O)NCc2ccc3c(c2)OCO3)cc1	-25.4%	-3.6%	-0.8%	46.5	-5.6%
N#CC(CC(=O)c1ccc(F)cc1)c1ccc2c(c1)OCO2 (centres undefined)	5.6%	17.3%	0.9%	-4.4	1.2%
COc1ccc(CNC(=O)COc2cc3c(c4oc(=O)cc(C)c24)CCC(C)(C)O3)cc1	8.28µM*	?	3.2%	14.1	-16.4%
O=C(Cc1cccs1)N1CCN(C(=O)C2CCCO2)CC1 (centres undefined)	·	8.6%	-3.6%	-18.0	-33.5%
CC(C)(CN1CCCC1)NS(=O)(=O)c1ccc(Cl)cc1	4.1%	-21.9%	-6.9%	-7.3	1.6%
O=S(=O)(Nc1cc(Sc2ncn[nH]2)c(O)c2ccccc12)c1ccccc1	0.9%	?	1.99µM*	-98.8*	0.891µM*
COc1cccc(Nc2ncc3nc(C)c(=O)n(Cc4cccs4)c3n2)c1	·	·	3.6%	·	·
Cc1nn(-c2ccccn2)c2c1C(=O)CC(C)(C)C2Br (centres undefined)	?	14.7µM*	-1.0%	-13.7	12.1%
CC(=O)C[C@H](c1ccc([N+](=O)[O-])cc1)c1c(O)c2ccccc2oc1=O	?	-12.2%[12.8 µM]	-2.0%[21.7 µM]	·	·
CCC1OC(=O)CC(O)C(C)[C@@H](O[C@@H]2OC(C)[C@H](O[C@@H]3C[C@@](C)(O)C(O)C(C)O3)C(N(C)C)C2O)[C@H](CC=O)CC(C)C(=O)/C=C/C(C)=C/[C@@H]1COC1OC(C)C(O)C(OC)[C@@H]1OC (some centres undefined)	0.757µM*	?	6.2%	·	·
N/C(=N\OC(=O)COc1ccccc1)c1ccc(Cl)cc1	13.1µM*	65.5%	4.0%	31.0	-8.3%
COCCNC(=O)c1c(NC(=O)c2ccc(Br)o2)n(Cc2ccccc2)c2nc3ccccc3nc12	?	13.1µM*	?	4.7	?
COC(=O)C1=C(c2ccc(Cl)c(C(F)(F)F)c2)C[C@@H]2CC[C@H]1N2C(=O)NCCO	-6.5%	?	·	42.7	-1.0%
N#CC1=C(N)OC2=C(CC/C2=C\c2ccc(F)cc2)C1c1ccc(F)cc1 (centres undefined)	-12.0%	-8.9%	-29.8%	·	25.1µM*
COc1cc(/C=C/C(=O)NC(=O)c2ccccc2O)ccc1OC(C)=O	9.28µM*	-19.8%	3.9%	16.0	-13.2%
CC(C)(C)c1ccc2c(c1)N(CC(=O)N1CCCC1)C(=O)CO2	-29.9%	11.7µM*	13.5%	3.8	0.0%
S=C(Nc1ccccc1)NC1CCN(Cc2ccccc2)CC1	?	0.0%	0.0%	-31.3	33.4%
O=C(Nc1ccc(Cl)c(Cl)c1)NC1CCS(=O)(=O)C1 (centres undefined)	48.4%	13.8%	-1.8%	-4.8	-2.9%
Fc1ccc(C(c2nnnn2C2CCCCC2)N2CCCC2)cc1 (centres undefined)	-32.8%	13.1µM*	?	35.1	·
CS(=O)(=O)c1ccc(Cl)c(NC(=O)CCl)c1	?	9.28µM*	-8.9%	-2.2	6.31µM*
